# Laboratory results from PubChem BioAssay AID1159580 (chemical genetic matrix, 2015).
# Among all 5,500 compounds or so, about 2,000 (36%) were called active. About 18% were inconclusive and are not listed. The list shows a part of the results. A number with no mark means an inactive call. No stated cut-off is given here; in the data, active means normalized growth mostly below about 0.91 (no sharp cut-off); inconclusive means no clear call, values can overlap the other calls; inactive means mostly above about 0.92.
# Assay: chemical genetic growth profiling, strain panel (AID 1159580);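 further: tested at 20 µM; growth read once vehicle control cultures reached saturation at 30 °C; 1 = growth at the plate median or of vehicle wells; lower values mean less growth of the strain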
# Details: S. cerevisiae deletion strains, growth OD
structure (smiles),measurement,setting,value
Cc1nc(-c2cccnc2)nc(NCc2ccccc2)c1Cl,normalized growth,"locus YAR019C, strain CDC15, active compounds read low",0.943
same,normalized growth,"locus YBL105C, strain PKC1, active compounds read low",0.945
same,normalized growth,"locus YBR135W, strain CKS1, active compounds read low",0.941
same,normalized growth,"locus YBR136W, strain MEC1, active compounds read low",0.919
same,normalized growth,"locus YBR160W, strain CDC28, active compounds read low",0.955
same,normalized growth,"locus YDL017W, strain CDC7, active compounds read low",0.943
same,normalized growth,"locus YDL028C, strain MPS1, active compounds read low",0.926
same,normalized growth,"locus YDL101C, strain DUN1, active compounds read low",0.938
same,normalized growth,"locus YDL108W, strain KIN28, active compounds read low",0.924
same,normalized growth,"locus YDL132W, strain cdc53, active compounds read low",0.939
same,normalized growth,"locus YDL214C, strain PRR2, active compounds read low",0.866
same,normalized growth,"locus YDR052C, strain DBF4, active compounds read low",0.945
same,normalized growth,"locus YDR054C, strain cdc34, active compounds read low",0.933
same,normalized growth,"locus YDR226W, strain ADK1, active compounds read low",0.951
same,normalized growth,"locus YDR477W, strain SNF1, active compounds read low",0.887
same,normalized growth,"locus YER123W, strain YCK3, active compounds read low",0.784
same,normalized growth,"locus YER133W, strain GLC7, active compounds read low",0.853
same,normalized growth,"locus YFL009W, strain cdc4, active compounds read low",0.932
same,normalized growth,"locus YFL029C, strain CAK1, active compounds read low",0.941
same,normalized growth,"locus YFR003C, strain YPI1, active compounds read low",0.943
same,normalized growth,"locus YFR019W, strain FAB1, active compounds read low",0.946
same,normalized growth,"locus YFR028C, strain CDC14, active compounds read low",0.931
same,normalized growth,"locus YGR040W, strain KSS1, active compounds read low",0.841
same,normalized growth,"locus YGR052W, strain FMP48, active compounds read low",0.937
same,normalized growth,"locus YGR092W, strain DBF2, active compounds read low",0.8
same,normalized growth,"locus YHR030C, strain SLT2, active compounds read low",0.936
same,normalized growth,"locus YHR079C, strain IRE1, active compounds read low",0.887
same,normalized growth,"locus YHR082C, strain KSP1, active compounds read low",0.935
same,normalized growth,"locus YHR205W, strain SCH9, active compounds read low",0.886
same,normalized growth,"locus YIL147C, strain SLN1, active compounds read low",0.929
same,normalized growth,"locus YJL095W, strain BCK1, active compounds read low",0.923
same,normalized growth,"locus YJL128C, strain PBS2, active compounds read low",0.907
same,normalized growth,"locus YJL157C, strain FAR1, active compounds read low",0.877
same,normalized growth,"locus YJR016C, strain ILV3, active compounds read low",0.935
same,normalized growth,"locus YJR066W, strain TOR1 (second series), active compounds read low",0.884
same,normalized growth,"locus YJR066W, strain TOR1, active compounds read low",0.922
same,normalized growth,"locus YKL048C, strain ELM1, active compounds read low",0.94
same,normalized growth,"locus YKL067W, strain YNK1, active compounds read low",0.89
same,normalized growth,"locus YKL101W, strain HSL1, active compounds read low",0.892
same,normalized growth,"locus YKL193C, strain SDS22, active compounds read low",0.937
same,normalized growth,"locus YKL203C, strain TOR2, active compounds read low",0.923
same,normalized growth,"locus YLR113W, strain HOG1, active compounds read low",0.846 (active)
same,normalized growth,"locus YLR133W, strain CKI1, active compounds read low",0.913
same,normalized growth,"locus YLR403W, strain SFP1, active compounds read low",0.849
same,normalized growth,"locus YML070W, strain DAK1, active compounds read low",0.847
same,normalized growth,"locus YMR001C, strain CDC5, active compounds read low",0.938
same,normalized growth,"locus YMR205C, strain PFK2 (second series), active compounds read low",0.897
same,normalized growth,"locus YMR277W, strain FCP1, active compounds read low",0.943
same,normalized growth,"locus YNL006W, strain LST8, active compounds read low",0.954
same,normalized growth,"locus YNL020C, strain ARK1, active compounds read low",0.885
same,normalized growth,"locus YNL161W, strain CBK1, active compounds read low",0.952
same,normalized growth,"locus YNL183C, strain NPR1, active compounds read low",0.898
same,normalized growth,"locus YNL207W, strain RIO2, active compounds read low",0.922
same,normalized growth,"locus YNL222W, strain SSU72, active compounds read low",0.942
same,normalized growth,"locus YNL307C, strain MCK1 (second series), active compounds read low",0.899
same,normalized growth,"locus YOL078W, strain AVO1, active compounds read low",0.941
same,normalized growth,"locus YOL136C, strain PFK27, active compounds read low",0.877
same,normalized growth,"locus YOR061W, strain CKA2, active compounds read low",0.89
same,normalized growth,"locus YOR119C, strain RIO1, active compounds read low",0.889
same,normalized growth,"locus YOR231W, strain MKK1, active compounds read low",0.9
same,normalized growth,"locus YOR329C, strain SCD5, active compounds read low",0.948
same,normalized growth,"locus YPL031C, strain PHO85, active compounds read low",0.82
same,normalized growth,"locus YPL153C, strain RAD53, active compounds read low",0.841
same,normalized growth,"locus YPL204W, strain HRR25, active compounds read low",0.856
same,normalized growth,"locus YPL209C, strain IPL1, active compounds read low",0.942
same,normalized growth,"locus YPL256C, strain CLN2, active compounds read low",0.908
same,normalized growth,"locus YPR025C, strain CCL1, active compounds read low",0.951
same,normalized growth,"locus YPR106W, strain ISR1, active compounds read low",0.953
same,normalized growth,"locus YPR111W, strain DBF20, active compounds read low",0.942
same,normalized growth,"strain NNK1, active compounds read low",0.94
same,normalized growth,"strain TSCII, active compounds read low",0.934
